Source: article PMC7672089, “Two nuclear effectors of the rice blast fungus modulate host immunity via transcriptional reprogramming”

Each sequence was assayed against T1, MoHTR1 (Magnaporthe oryzae, UniProt Q2KEJ2 20-198) (assay: array; high values mean tight binding). Conditions: protein: recombinant; tags: DsRed; 6xHis (pET-32a vector); dsDNA, one strand shown.
T1 sequence: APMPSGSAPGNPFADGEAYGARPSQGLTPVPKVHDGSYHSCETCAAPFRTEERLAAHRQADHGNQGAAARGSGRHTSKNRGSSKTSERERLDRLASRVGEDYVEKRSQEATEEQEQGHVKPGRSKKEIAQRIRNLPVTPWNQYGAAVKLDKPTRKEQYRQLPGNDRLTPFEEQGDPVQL

Row | Sequence | binding signal
1 | TCAATCTC | 23900 a.u.
2 | CCTCAATC | 19700 a.u.
3 | AACTCTCC | 21600 a.u.
4 | TCCAATCC | 22900 a.u.
5 | CTCAACTC | 24700 a.u.
6 | CAATCTCC | 20800 a.u.
7 | CCATACAC | 14100 a.u.
8 | CCAACTCC | 20800 a.u.
9 | CTCCAACC | 14800 a.u.
10 | CAATCTTC | 27900 a.u.
11 | CTCTAATC | 21800 a.u.
12 | CTTCAATC | 21100 a.u.
13 | AACTCCTC | 22100 a.u.
14 | TCTCAATC | 24100 a.u.
15 | CATACTCC | 19100 a.u.
16 | CCACCTCC | 24000 a.u.
17 | CTCATACC | 25600 a.u.
18 | CCTCCACC | 23900 a.u.
19 | CAATCCTC | 20100 a.u.
20 | CCGCCACC | 13400 a.u.
21 | CCTCCTCC | 21700 a.u.
22 | CTAACTCC | 22500 a.u.

These sequences were tested against T2, MoHTR2 (Magnaporthe oryzae, UniProt G5EHQ6 19-110) (assay: array; high values mean tight binding). Conditions: protein: recombinant; tags: DsRed; 6xHis (pET-32a vector); dsDNA, one strand shown.
T2 sequence: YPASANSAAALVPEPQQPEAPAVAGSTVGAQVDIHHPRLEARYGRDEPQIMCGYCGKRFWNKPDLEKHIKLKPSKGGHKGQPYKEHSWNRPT

Row | Sequence | binding signal
23 | CCTCCGCC | 9500 a.u.
24 | CCGCCTCC | 8800 a.u.
25 | CCACCTCC | 11800 a.u.
26 | CATACCTC | 8490 a.u.
27 | CCTCCACC | 11600 a.u.
28 | CCTCCTCC | 10800 a.u.
